The supplement of paper PMC7411054

Key:
Assay in all cases: phenotypically active (imaging signature differs from DMSO and reproducible) at any of 0.3-9 uM (binary (1 = active, 0 = inactive)); higher = active
Settings in all cases: treatment time: 24 h
[1] = system: A549-ACTB-RAB5A
Method in brief: (§1)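 Four wells per concentration (0.3, 1, 3 or 9 µM) were treated for 24 h in each of fifteen gene-edited reporter lines from A549, HepG2 and WPMY1 cells, then imaged live. After normalising live-cell features to solvent control wells, deviation was defined as ≥3 of 4 wells lying past the 95th percentile of control Euclidean distances. Reproducibility was defined as a median replicate Pearson correlation above the 95th percentile of non-replicates. Both had to hold for phenotypic activity.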

[2] = system: A549-CANX-COX4
Method in brief: as §1

[3] = system: A549-GM130-SQSTM1
Method in brief: as §1

[4] = system: A549-TP53BP1-CLTA
Method in brief: as §1

[5] = system: A549-TUBA1B-RELA
Method in brief: as §1

[6] = system: HepG2-ACTB-RAB5A
Method in brief: as §1

[7] = system: HepG2-CANX-COX4
Method in brief: as §1

[8] = system: HepG2-GM130-SQSTM1
Method in brief: as §1

[9] = system: HepG2-TP53BP1-CLTA
Method in brief: as §1

[10] = system: HepG2-TUBA1B-RELA
Method in brief: as §1

[11] = system: WPMY1-ACTB-RAB5A
Method in brief: as §1

[12] = system: WPMY1-CANX-COX4
Method in brief: as §1

[13] = system: WPMY1-GM130-SQSTM1
Method in brief: as §1

[14] = system: WPMY1-TP53BP1-CLTA
Method in brief: as §1

[15] = system: WPMY1-TUBA1B-RELA
Method in brief: as §1

Measured: phenotypically active

C[N+](C)(CCCCCC[N+](C)(C)CCCN1C(=O)c2ccccc2C1=O)CCCN1C(=O)c2ccccc2C1=O [W-84 dibromide]
inactive: [1] 0 | [2] 0 | [3] 0 | [4] 0 | [5] 0 | [6] 0 | [7] 0 | [8] 0 | [9] 0 | [10] 0 | [11] 0 | [12] 0 | [13] 0 | [14] 0 | [15] 0

CN1[C@@H](CC(=O)c2ccccc2)CCC[C@H]1C[C@H](O)c1ccccc1 [Lobeline alpha (-) hydrochoride]
inactive: [1] 0 | [2] 0 | [3] 0 | [4] 0 | [5] 0 | [6] 0 | [7] 0 | [8] 0 | [9] 0 | [10] 0 | [11] 0 | [12] 0 | [13] 0 | [14] 0 | [15] 0

C[C@H](NC(=O)CCc1nc2ccccc2c(=O)[nH]1)c1ccccc1
inactive: [1] 0 | [2] 0 | [3] 0 | [4] 0 | [5] 0 | [6] 0 | [7] 0 | [8] 0 | [9] 0 | [10] 0 | [11] 0 | [12] 0 | [13] 0 | [14] 0 | [15] 0

O=C(CCc1ccc(O)cc1)c1c(O)cc(O)cc1O[C@@H]1O[C@H](CO)[C@@H](O)[C@H](O)[C@H]1O [Phloridzin]
inactive: [1] 0 | [2] 0 | [3] 0 | [4] 0 | [5] 0 | [6] 0 | [7] 0 | [8] 0 | [9] 0 | [10] 0 | [11] 0 | [12] 0 | [13] 0 | [14] 0 | [15] 0

COc1c(OC2OC(CO)[C@@H](O)[C@H](O)[C@H]2O)cc2c(c1OC)-c1ccc(OC)c(=O)cc1[C@@H](NC(C)=O)CC2 (stereo not given in full) [Colchicoside]
inactive: [1] 0 | [2] 0 | [3] 0 | [4] 0 | [5] 0 | [6] 0 | [7] 0 | [8] 0 | [9] 0 | [10] 0 | [11] 0 | [12] 0 | [13] 0 | [14] 0 | [15] 0

NC(=O)c1cccnc1 [Nicotinamide]
inactive: [1] 0 | [2] 0 | [3] 0 | [4] 0 | [5] 0 | [6] 0 | [7] 0 | [8] 0 | [9] 0 | [10] 0 | [11] 0 | [12] 0 | [13] 0 | [14] 0 | [15] 0

CC(=O)Nc1nnc(S(N)(=O)=O)s1 [acetazolamide]
inactive: [1] 0 | [2] 0 | [3] 0 | [4] 0 | [5] 0 | [6] 0 | [7] 0 | [8] 0 | [9] 0 | [10] 0 | [11] 0 | [12] 0 | [13] 0 | [14] 0 | [15] 0

CNC(=O)COC(=O)NCCC1CCN(c2cccc(C)n2)CC1
inactive: [1] 0 | [2] 0 | [3] 0 | [4] 0 | [5] 0 | [6] 0 | [7] 0 | [8] 0 | [9] 0 | [10] 0 | [11] 0 | [12] 0 | [13] 0 | [14] 0 | [15] 0

Cc1ccccc1Sc1ccc(/C=C2/SC(=S)NC2=O)cc1[N+](=O)[O-]
inactive: [1] 0 | [2] 0 | [3] 0 | [4] 0 | [5] 0 | [6] 0 | [7] 0 | [8] 0 | [9] 0 | [10] 0 | [11] 0 | [12] 0 | [13] 0 | [14] 0 | [15] 0

O=C1CCc2c(ccc3ccccc23)O1 [Splitomicin]
inactive: [1] 0 | [2] 0 | [3] 0 | [4] 0 | [5] 0 | [6] 0 | [7] 0 | [8] 0 | [9] 0 | [10] 0 | [11] 0 | [12] 0 | [13] 0 | [14] 0 | [15] 0

NCCc1ccc(O)c(O)c1 [dopamine]
inactive: [1] 0 | [2] 0 | [3] 0 | [4] 0 | [5] 0 | [6] 0 | [7] 0 | [8] 0 | [9] 0 | [10] 0 | [11] 0 | [12] 0 | [13] 0 | [14] 0 | [15] 0

COc1c2occc2cc2ccc(=O)oc12 [methoxsalen]
inactive: [1] 0 | [2] 0 | [3] 0 | [4] 0 | [5] 0 | [6] 0 | [7] 0 | [8] 0 | [9] 0 | [10] 0 | [11] 0 | [12] 0 | [13] 0 | [14] 0 | [15] 0
